The results in this text go back to PubChem BioAssay (Tox21).

Where “and” joins values, the source holds several entries; their conditions need not be identical. Equal values may be shown once. Records with an inconclusive call do not appear. The source holds several records for some structures; these can differ, active in one and inactive in another. Calls of active or inactive are those of the source. Unless noted, calls follow the shape of the dose curve; as a rule, active = well fitted curve in the direction sought with a large enough effect in the repeat runs; inconclusive = weak or mixed curves; inactive = no such curve, though single readings can be large; an effect the other way counts as inactive or inconclusive.

The nature of test [1]: qHTS assay to identify aromatase inhibitors - cell viability counter screen (AID 743084).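 Also: cells stimulated with testosterone during compound exposure; nearly all actives have a fitted effect of over 55% in size.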
Test [2] concerns the target Aryl hydrocarbon receptor (Homo sapiens) (UniProt P35869). In words: qHTS assay to identify small molecule that activate the aryl hydrocarbon receptor (AhR) signaling pathway (AID 743085). Also: nearly all actives have a fitted effect of over 15% in size. Also: potency is read from the fitted curve at half-maximal effect.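 As to activation: HG2L7.5c1 human HepG2 liver cells with stably integrated DRE-driven firefly reporter; series mostly up to about 70 µM.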 The method in brief:
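Luminescence (ONE-Glo) from a dioxin-responsive-element luciferase reporter in HG2L7.5c1 HepG2 cells after 24 hr compound exposure at 37C; viability measured by CellTiter-Fluor fluorescence beforehand.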

Test [3] in a line: qHTS assay to identify small molecule that activate the aryl hydrocarbon receptor (AhR) signaling pathway - cell viability counter screen (AID 743086). Also: series mostly up to about 70 µM; nearly all actives have a fitted effect of over 45% in size. The method in brief: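 Cytotoxicity counter screen: CellTiter-Fluor signal (30 min, 37 C) in 4000 HepG2 cells/well carrying the DRE-luciferase reporter, following 24 h compound exposure at 37 C.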
The target of test [4] is Peroxisome proliferator-activated receptor gamma (Homo sapiens) (UniProt P37231). Nature of the test: qHTS assay to identify small molecule agonists of the peroxisome proliferator-activated receptor gamma (PPARg) signaling pathway (AID 743094; active = well fitted activation curve with a large enough effect in the signal ratio in the repeat runs, not every such curve was filed as active; the % refers to the signal ratio). The method in brief: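 GeneBLAzer PPARg UAS-bla HEK293H cells carrying a stably integrated beta-lactamase reporter were pre-incubated 5 h at 37C, then exposed to compounds in DMSO for 17 h at 37C; LiveBLAzer B/G FRET substrate was added for 1 h at room temperature and fluorescence read.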
Sequence of Peroxisome proliferator-activated receptor gamma (Homo sapiens) (P37231 whole entry, looked up): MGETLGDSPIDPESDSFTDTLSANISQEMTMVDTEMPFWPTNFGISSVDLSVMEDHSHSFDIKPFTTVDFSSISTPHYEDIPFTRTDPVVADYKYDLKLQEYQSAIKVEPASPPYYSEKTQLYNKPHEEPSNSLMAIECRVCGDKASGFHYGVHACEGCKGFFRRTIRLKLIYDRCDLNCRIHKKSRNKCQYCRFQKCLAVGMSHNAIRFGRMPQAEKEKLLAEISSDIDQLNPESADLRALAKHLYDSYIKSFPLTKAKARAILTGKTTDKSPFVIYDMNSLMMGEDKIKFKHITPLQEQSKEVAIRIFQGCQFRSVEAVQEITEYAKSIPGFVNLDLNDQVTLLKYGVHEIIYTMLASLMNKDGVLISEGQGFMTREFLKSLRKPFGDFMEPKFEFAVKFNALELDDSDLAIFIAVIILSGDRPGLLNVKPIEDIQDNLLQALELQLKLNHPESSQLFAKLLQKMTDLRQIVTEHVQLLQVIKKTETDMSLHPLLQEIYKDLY

Test [5] shares this target. Nature of the test: qHTS assay to identify small molecule antagonists of the peroxisome proliferator-activated receptor gamma (PPARg) signaling pathway (AID 743191; calls by dose curve; also: nearly all actives have a fitted effect of over 30% in size; also: potency is read from the fitted curve at half-maximal effect). The gist of the method: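 Beta-lactamase reporter under UAS control in HEK293H PPARg-bla cells; compound treatment 17 h at 37C. Read-out: fluorescence intensity after 1 h room-temperature incubation with LiveBLAzer B/G FRET substrate.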

Test [6] can be described thus: qHTS assay to identify small molecule antagonists of the peroxisome proliferator-activated receptor gamma (PPARg) signaling pathway - cell viability counter screen (AID 743194). Also: nearly all actives have a fitted effect of over 55% in size. The settings on record: Potency: co-treated with 50 nM rosiglitazone unless noted. The gist of the method: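 Viability was measured as CellTiter-Glo luminescence in GeneBLAzer PPARg UAS-bla HEK293H cells. These cells had been exposed 17 h at 37 C to compounds together with rosiglitazone at 50 nM final, with the beta-lactamase readout taken in the same wells.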

A short description of test [7]: qHTS assay for small molecule agonists of the antioxidant response element (ARE) signaling pathway (AID 743202; active = well fitted activation curve with a large enough effect in the signal ratio in the repeat runs, not every such curve was filed as active; the % refers to the signal ratio; also: potency is read from the fitted curve at half-maximal effect). The method in brief:
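An ARE-responsive beta-lactamase gene stably integrated in HepG2 cells serves as reporter. After 5 h plating and 16 h compound incubation at 37 C, fluorescence of the B/G FRET substrate was measured.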

Test [8] can be described thus: qHTS assay for small molecule agonists of the antioxidant response element (ARE) signaling pathway - cell viability counter screen (AID 743203; calls by dose curve; also: nearly all actives have a fitted effect of over 55% in size). The gist of the method: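 CellSensor ARE-bla HepG2 cells, 2,000 per well, rested 5 hrs at 37C/5% CO2, then exposed to compound in DMSO for 16 hrs; viability read as CellTiter-Glo luminescence after 30 min at room temperature, in the reporter wells.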

Test [9] in a line: qHTS assay for small molecule activators of the heat shock response signaling pathway - cell viability counter screen (AID 743209). Also: nearly all actives have a fitted effect of over 50% in size. The gist of the method:
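CellSensor HSE-bla HeLa cells, plated overnight at 37 C/5% CO2, were exposed to compounds in DMSO for 5 h at 37 C. Viability was then read in the same wells by CellTiter-Glo luminescence after 30 min at room temperature.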

Test [10] is described as follows: qHTS assay for small molecule activators of the heat shock response signaling pathway (AID 743210; active = well fitted activation curve with a large enough effect in the signal ratio in the repeat runs, with a control signal flat, not every such curve was filed as active; the % refers to the signal ratio;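 also: HeLa cells with beta-lactamase reporter driven by heat shock elements; series mostly up to about 63 µM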). The method in brief: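 In HSE-bla HeLa cells, 5 h compound incubation (37 C) precedes addition of LiveBLAzer B/G substrate; after 2.5 h at room temperature, fluorescence intensity indicates reporter induction.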
Test [11] in a line: qHTS assay to identify small molecule agonists of the peroxisome proliferator-activated receptor delta (PPARd) signaling pathway - cell viability counter screen (AID 743211). Also: nearly all actives have a fitted effect of over 55% in size. The gist of the method: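 Viability was measured as CellTiter-Glo luminescence (30 min, room temperature) in the same wells as the beta-lactamase readout. GeneBLAzer PPARd UAS-bla HEK293H cells received compound after 5 h plating and were incubated 17 h at 37 C.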

The target in test [12] is Peroxisome proliferator-activated receptor delta (Homo sapiens) (UniProt Q03181). In words: qHTS assay to identify small molecule agonists of the peroxisome proliferator-activated receptor delta (PPARd) signaling pathway (AID 743212; calls by dose curve). The method in brief:
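HEK293H UAS-bla reporter cells, human PPARd system; compounds delivered in DMSO after 5 h plating, then at 37 C. Beta-lactamase FRET read, 2 h RT substrate step.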

The nature of test [13]: qHTS assay to identify small molecule antagonists of the peroxisome proliferator-activated receptor delta (PPARd) signaling pathway - cell viability counter screen (AID 743213). Also: nearly all actives have a fitted effect of over 50% in size. The method in brief:
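Cytotoxicity counter screen: CellTiter-Glo luminescence read 30 min after addition, in the same wells as the reporter assay. There, PPARd UAS-bla HEK293H cells (3000/well) were treated 17 h at 37 C with compound and 300 nM L165041.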

Test [14] concerns the target Peroxisome proliferator-activated receptor delta (Homo sapiens) (UniProt Q03181). Nature of the test: qHTS assay to identify small molecule antagonists of the peroxisome proliferator-activated receptor delta (PPARd) signaling pathway (AID 743215; active = well fitted inhibition curve with a large enough effect in the signal ratio in the repeat runs, not every such curve was filed as active; the % refers to the signal ratio;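 also: cells stimulated with agonist L165041 at 300 nM final during compound exposure; series mostly up to about 62 µM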). The gist of the method:
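PPARd UAS-bla HEK293H cells were pre-incubated 5 h at 37 C, then given test compounds in DMSO plus agonist L165041 (300 nM final). After 17 h at 37 C, beta-lactamase FRET substrate was added; fluorescence read after 2 h at room temperature.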

A short description of test [15]: qHTS assay to identify small molecule agonists of the farnesoid-X-receptor (FXR) signaling pathway - cell viability counter screen (AID 743218). Also: nearly all actives have a fitted effect of over 45% in size. The gist of the method:
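FXR-UAS-bla HEK 293T cells, plated 5 h at 37 C, were exposed to compounds for 16 h at 37 C. CellTiter-Glo was then added to the same wells as the bla readout; luminescence read after 30 min at room temperature.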

Test [16] can be described thus: qHTS assay to identify small molecule antagonists of the farnesoid-X-receptor (FXR) signaling pathway - cell viability counter screen (AID 743221; active = well fitted cell-killing curve with a large enough effect in the repeat runs, not every such curve was filed as active; also: nearly all actives have a fitted effect of over 50% in size). The gist of the method:
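Cytotoxicity counter screen run in the FXR-bla reporter wells: HEK 293T cells exposed to compound with 50 uM (final) chenodeoxycholic acid for 16 h, 37 C, then viability measured by CellTiter-Glo luminescence after 30 min, room temperature.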

Test [17] concerns the target Vitamin D3 receptor (Homo sapiens) (UniProt P11473). In words: qHTS assay to identify small molecule agonists of the vitamin D receptor (VDR) signaling pathway (AID 743222; calls by dose curve). The method in brief: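 VDR-bla cells were plated 4 h at 37C/5% CO2, then exposed to compounds in DMSO for 16 h. After LiveBLAzer B/G FRET substrate addition and 2 h at room temperature, beta-lactamase reporter fluorescence was read.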

The target is the same in test [18]. Nature of the test: qHTS assay to identify small molecule antagonists of the vitamin D receptor (VDR) signaling pathway (AID 743223; active = well fitted inhibition curve with a large enough effect in the signal ratio in the repeat runs, not every such curve was filed as active; the % refers to the signal ratio). The method in brief:
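Antagonist mode: compound added to VDR-bla cells alongside agonist 1alpha,25-dihydroxyvitamin D3 (3 nM final), incubation 16 h at 37C. Read-out is LiveBLAzer FRET fluorescence, 2 h at room temperature.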

Test [19] has as its target Bile acid receptor (Homo sapiens) (UniProt Q96RI1). Nature of the test: qHTS assay to identify small molecule agonists of the farnesoid-X-receptor (FXR) signaling pathway (AID 743220; active = well fitted activation curve with a large enough effect in the signal ratio in the repeat runs, not every such curve was filed as active; the % refers to the signal ratio). The gist of the method:
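Beta-lactamase reporter under UAS control in GeneBLAzer FXR HEK 293T cells (5000/well) measured with LiveBLAzer FRET substrate after 2 h at room temperature. Compound exposure lasted 16 h at 37C.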

Sequence of Peroxisome proliferator-activated receptor delta (Homo sapiens) (Q03181 whole entry, looked up): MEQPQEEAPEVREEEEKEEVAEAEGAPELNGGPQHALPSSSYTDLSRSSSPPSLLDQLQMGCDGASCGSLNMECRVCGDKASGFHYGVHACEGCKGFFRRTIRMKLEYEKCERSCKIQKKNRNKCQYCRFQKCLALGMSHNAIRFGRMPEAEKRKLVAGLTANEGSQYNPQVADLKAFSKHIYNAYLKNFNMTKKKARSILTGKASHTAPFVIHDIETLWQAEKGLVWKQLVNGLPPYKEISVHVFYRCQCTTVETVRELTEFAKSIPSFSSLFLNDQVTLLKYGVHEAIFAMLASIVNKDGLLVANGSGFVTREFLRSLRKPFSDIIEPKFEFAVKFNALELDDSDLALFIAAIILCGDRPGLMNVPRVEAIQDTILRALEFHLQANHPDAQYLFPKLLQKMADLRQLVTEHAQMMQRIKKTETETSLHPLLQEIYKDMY
Sequence of Vitamin D3 receptor (Homo sapiens) (P11473 whole entry, looked up): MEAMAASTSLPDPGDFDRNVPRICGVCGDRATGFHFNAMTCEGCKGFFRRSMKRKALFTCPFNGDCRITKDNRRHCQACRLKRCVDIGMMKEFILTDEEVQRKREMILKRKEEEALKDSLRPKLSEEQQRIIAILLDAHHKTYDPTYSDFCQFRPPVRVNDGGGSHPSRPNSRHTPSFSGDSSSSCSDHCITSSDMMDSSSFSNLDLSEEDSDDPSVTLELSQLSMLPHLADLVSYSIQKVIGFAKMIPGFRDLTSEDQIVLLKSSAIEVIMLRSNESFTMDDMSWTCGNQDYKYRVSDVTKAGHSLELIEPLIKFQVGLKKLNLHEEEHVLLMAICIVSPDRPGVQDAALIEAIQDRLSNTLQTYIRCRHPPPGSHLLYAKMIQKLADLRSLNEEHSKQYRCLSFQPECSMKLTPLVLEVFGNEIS
Sequence of Aryl hydrocarbon receptor (Homo sapiens) (P35869 whole entry, looked up): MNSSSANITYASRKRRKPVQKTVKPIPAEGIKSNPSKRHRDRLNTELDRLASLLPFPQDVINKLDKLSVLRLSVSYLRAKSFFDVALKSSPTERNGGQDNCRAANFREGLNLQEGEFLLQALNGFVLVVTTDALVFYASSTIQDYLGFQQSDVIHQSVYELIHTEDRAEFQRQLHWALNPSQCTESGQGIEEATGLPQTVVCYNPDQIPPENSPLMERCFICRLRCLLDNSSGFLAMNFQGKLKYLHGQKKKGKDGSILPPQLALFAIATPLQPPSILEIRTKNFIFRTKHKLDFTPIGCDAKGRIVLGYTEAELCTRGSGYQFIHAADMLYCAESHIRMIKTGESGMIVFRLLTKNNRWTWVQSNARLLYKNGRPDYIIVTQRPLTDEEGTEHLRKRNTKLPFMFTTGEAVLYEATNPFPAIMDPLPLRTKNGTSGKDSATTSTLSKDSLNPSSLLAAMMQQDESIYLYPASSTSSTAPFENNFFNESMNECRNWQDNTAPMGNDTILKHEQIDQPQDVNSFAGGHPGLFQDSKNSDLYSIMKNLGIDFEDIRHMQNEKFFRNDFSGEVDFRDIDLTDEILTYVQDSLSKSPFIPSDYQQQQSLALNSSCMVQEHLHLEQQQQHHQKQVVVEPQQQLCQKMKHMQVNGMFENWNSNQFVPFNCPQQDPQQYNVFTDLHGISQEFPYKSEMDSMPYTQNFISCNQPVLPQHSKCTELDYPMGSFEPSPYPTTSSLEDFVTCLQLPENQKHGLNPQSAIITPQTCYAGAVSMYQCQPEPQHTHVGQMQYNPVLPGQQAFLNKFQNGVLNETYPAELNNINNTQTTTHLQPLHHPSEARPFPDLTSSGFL
Sequence of Bile acid receptor (Homo sapiens) (Q96RI1 whole entry, looked up): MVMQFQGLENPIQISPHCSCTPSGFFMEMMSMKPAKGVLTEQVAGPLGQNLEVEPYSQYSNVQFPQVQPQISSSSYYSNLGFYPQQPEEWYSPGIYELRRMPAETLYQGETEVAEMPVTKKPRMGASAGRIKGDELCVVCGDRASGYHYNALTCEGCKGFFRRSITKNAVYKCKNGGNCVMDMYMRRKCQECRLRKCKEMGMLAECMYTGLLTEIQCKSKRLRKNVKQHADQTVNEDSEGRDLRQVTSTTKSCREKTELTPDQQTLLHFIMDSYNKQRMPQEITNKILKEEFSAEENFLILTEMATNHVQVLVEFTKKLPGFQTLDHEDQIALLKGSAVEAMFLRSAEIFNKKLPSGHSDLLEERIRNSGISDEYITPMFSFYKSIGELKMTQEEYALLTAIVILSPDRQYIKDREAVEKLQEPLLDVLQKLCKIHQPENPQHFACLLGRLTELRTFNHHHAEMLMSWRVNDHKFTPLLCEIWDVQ

On to `CCN(N=O)C(N)=O`, for which the Potency entry in test [1], in [2], in test [3], in [4], in test [5] and in test [6] was “inactive” in each case. In addition, the Potency result in test [7], in test [8], in test [9], in test [10], in [11] and in test [12] was “inactive” each time. The Potency entry in test [13], in test [14], in test [15] and in test [16] was “inactive” in each case. Moreover, the result in test [17] and in test [18] was inactive.

With `CCCCCc1cc(O)cc(O)c1`, the Potency result in [1], in [3], in [4], in [6], in [8] and in test [9] was “inactive” each time. Moreover, the Potency result in [10], in test [11], in test [12], in [13], in test [15] and in [16] was “inactive” throughout. The Potency in test [2] is 61.4 µM (active); in test [5], 24.7 µM (active); in test [7] it was 48.8 µM (active) and 48.6 µM (active). The molecule was classed as inactive in [17] and in [18].

Regarding `CCC(CC)Nc1c([N+](=O)[O-])cc(C)c(C)c1[N+](=O)[O-]`, the Potency result in test [1], in test [2], in [3], in test [4], in test [5] and in test [6] was “inactive” each time. Also, the Potency entry in test [7], in test [8], in test [9], in test [10], in test [11] and in test [12] was “inactive” throughout. In addition, the Potency entry in [13], in test [14] and in [16] was “inactive” in each case. Further, the molecule was classed as inactive in [19], in test [17] and in test [18].

Take `O=S(=O)(Oc1ccc(Cl)cc1)c1ccc(Cl)cc1`: the Potency result in test [1], in test [2], in test [3], in [4], in test [5] and in [6] was “inactive” each time. Also, the Potency entry in test [7], in test [8], in [9], in test [10], in test [11] and in test [12] was “inactive” each time. For the same molecule, the Potency entry in test [13], in test [14], in [15] and in test [16] was “inactive” throughout. For the same molecule, the result in test [17] and in test [18] was inactive.

As for `CCCCC(CC)COC(=O)c1ccc(C(=O)OCC(CC)CCCC)c(C(=O)OCC(CC)CCCC)c1` (centres undefined), the Potency result in test [1], in [2], in test [3], in test [4], in test [5] and in [6] was “inactive” each time. Also, the Potency entry in [7], in test [8], in test [9], in [10], in test [11] and in [12] was “inactive” throughout. For the same molecule, the Potency result in test [13], in test [14], in [15] and in test [16] was “inactive” each time. The outcome in test [17] and in test [18] was inactive.

Consider `Nn1cnnc1`, for which the Potency entry in test [1], in test [2], in test [3], in test [4], in test [5] and in [6] was “inactive” throughout. Also, the Potency entry in [7], in test [8], in test [9], in test [10], in [11] and in test [12] was “inactive” each time. Also, the Potency entry in [13], in test [14] and in test [16] was “inactive” each time. The molecule was classed as inactive in test [17] and in test [18].

Consider `OCC(O)CO`, for which the Potency result in [1], in test [2], in test [3], in test [4], in test [5] and in [6] was “inactive” each time. Also, the Potency result in test [7], in [8], in test [9], in test [10], in test [11] and in [12] was “inactive” throughout. In addition, the Potency entry in test [13], in test [14] and in [16] was “inactive” each time. Also, the result in test [19], in [17] and in test [18] was inactive.
